Results on twelve molecules are retold here after ChEMBL document CHEMBL1157539, “Thousands of chemical starting points for antimalarial lead identification” (Nature, 2010).

This test deals with Plasmodium falciparum. The experiment in a line: GSK_TCMDC: Inhibition of Plasmodium falciparum 3D7 in whole red blood cells, using parasite LDH activity as an index of growth. Test compounds present at 2uM. It counts as functional.
For the molecule `COCCn1c(-c2cccc(Cl)c2)nn(-c2ccc([N+](=O)[O-])cc2C#N)c1=S`, the Inhibition is recorded as 100%.
Under `Cc1cccc2nc(-c3ccc(-c4cccc(CN5CCCC5CN)c4)s3)[nH]c12.O=C(O)C(F)(F)F` (configuration not stated) stands 91%; under `O=C(NCC1CC1)C1Cc2c([nH]c3ccc(Br)cc23)C2(CCN(CCc3ccccc3)CC2)N1` (configuration not stated), 88%.
For `O=C(Nc1cccc(C(F)(F)F)c1)c1ccc(S(=O)(=O)NCC2CCN(CC3CCCCC3)CC2)cc1.O=C(O)C(F)(F)F` the value was 100%; for `CN1CCN(CCCN(Cc2cccc(-c3ccc(CNCc4ccc5c(c4)OCO5)cc3)c2)C(=O)CCC2CCCC2)CC1.O=C(O)C(F)(F)F`, 98%; for `O=C(Nc1ccc(Cl)cc1)c1cccc2nc(C(F)(F)F)[nH]c12`, 93%.
Under `CC(C)(C)NCC(O)COc1ccc(Cl)cc1C1=NNC(=O)CC1.Cl` (configuration not stated) stands 96%; under `COCCNc1nc(N2CCC(CNC(=O)c3ccc(-c4ccc(C(=O)N(C)C)cc4C)cc3)CC2)nc2cc(OC)c(OC)cc12`, 98%; under `CN(C)c1ccc(-c2csc(C(=O)NC3CCN(CCC(C)(C)C)C3)c2)cc1.O=C(O)C(F)(F)F` (configuration not stated), 95%.
The molecule `CC(C)(C)c1ccc(C(=O)NC2CCC(CCN3CCc4ccc(S(C)(=O)=O)cc4CC3)CC2)cc1C(F)(F)F` (configuration not stated) showed an Inhibition of 88%.
Under `CC(=O)c1cccc(NC(=O)NC2CCN(c3ccnc(Nc4ccc(F)cc4)n3)C2)c1` (configuration not stated) stands 99%; under `COc1c(C2CCN(CCCCNC(=O)c3cc(-c4ccc(Cl)cc4)[nH]c3C)CC2)ccc2c1CCCC2`, 100%.

Usually Inhibition stands for the share of the control response that was lost under treatment. High values mean a response far below the control, low ones a response near the control.
